Test results: PubChem BioAssay (NCI)
Values joined by “and” are separate entries in the source; they are usually repeats but may differ in a detail not shown here. Equal values may be shown once. Compounds without any hit were thinned out: in the full panel of roughly 83,000, 20% have a hit.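 Values shown are percent growth following 48 h exposure of cells in 96-well plates to a single concentration of compound; below 10 was considered active.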 Active and inactive are the calls of the source.

How the values were obtained:
Experiment in all cases: NCI-60 one-dose screen, 48 h (100 = growth as untreated, 0 = no growth, -100 = all killed)
Settings in all cases: 10 µM unless noted
[1] = system: SR leukemia
[2] = system: RPMI-8226 leukemia
[3] = system: OVCAR-8 ovarian
[4] = system: OVCAR-5 ovarian
[5] = system: OVCAR-4 ovarian
[6] = system: IGROV1 ovarian
[7] = system: OVCAR-3 ovarian
[8] = system: HS 578T breast
[9] = system: NCI/ADR-RES ovarian
[10] = system: T-47D breast
[11] = system: BT-549 breast
[12] = system: MDA-MB-435 melanoma
[13] = system: SW-620 colon
[14] = system: MCF7 breast
[15] = system: HCT-116 colon
[16] = system: HCC-2998 colon
[17] = system: KM12 colon
[18] = system: SK-OV-3 ovarian

Row | Compound | growth [1] | growth [2] | growth [3] | growth [4] | growth [5] | growth [6] | growth [7] | growth [8] | growth [9] | growth [10] | growth [11] | growth [12] | growth [13] | growth [14] | growth [15] | growth [16] | growth [17] | growth [18]
1 | CCCCCCCC/C=C\CCCCCCCCOc1ccccc1CC(=O)NCC[N+]1(C)CCOCC1 | 30% (inactive) | 77.7% (inactive) | 78.1% (inactive) | 42.7% (inactive) | 102% (inactive) | 25.2% (inactive) | 101% (inactive) | 92.9% (inactive) | 97.9% (inactive) | 84.4% (inactive) | 82.3% (inactive) | 95.8% (inactive) | 81.7% (inactive) | 82.2% (inactive) | 71.8% (inactive) | 45.4% (inactive) | 47.3% (inactive) | –
2 | Cc1n(Cc2ccc3ccccc3c2)c(Cl)c(Cl)[n+]1Cc1ccc2ccccc2c1 | 6.73% (active) | -16.8% (active) | 19.1% (inactive) | 51.1% (inactive) | 3.21% (active) | -8.24% (active) | 5.54% (active) | 46.6% (inactive) | 98.8% (inactive) | 10.3% (inactive) | 26.8% (inactive) | -2.29% (active) | 40.5% (inactive) | 21.4% (inactive) | 18.2% (inactive) | 17.3% (inactive) | 0.454% (active) | –
3 | O=C(/C=C/c1ccc(Cl)s1)c1ccc(Cl)s1 | 78.3% (inactive) and 87% (inactive) | 89.9% (inactive) and 66.8% (inactive) | 107% (inactive) and 102% (inactive) | 86.5% (inactive) and 101% (inactive) | 84.5% (inactive) | 88.9% (inactive) | 97.3% (inactive) and 99.3% (inactive) | 96.8% (inactive) | 104% (inactive) and 99.1% (inactive) | 88.8% (inactive) and 96.9% (inactive) | 103% (inactive) | 87.8% (inactive) | 99.7% (inactive) and 95.2% (inactive) | 59.3% (inactive) and 60.5% (inactive) | 68.2% (inactive) and 85.8% (inactive) | 98.8% (inactive) and 102% (inactive) | 89% (inactive) and 95.9% (inactive) | –
4 | CCCCCC#CC1OC23CCCCC2C(C#N)(C(=N)O3)C1(C#N)C#N (centres undefined) | 87% (inactive) | 93.3% (inactive) | 85.8% (inactive) | 102% (inactive) | 108% (inactive) | 99.4% (inactive) | 117% (inactive) | 94.1% (inactive) | 102% (inactive) | 113% (inactive) | 89.9% (inactive) | 92.6% (inactive) | 95.5% (inactive) | 88.4% (inactive) | 89.2% (inactive) | 102% (inactive) | 99.3% (inactive) | –
5 | C=C(CNCCc1ccc(O)cc1)[C@@H]1CC[C@]2(CO)CC[C@]3(C)[C@H](CC[C@@H]4[C@@]5(C)CCC(NCCc6ccc(O)cc6)C(C)(C)[C@@H]5CC[C@]43C)[C@@H]12 (some centres undefined) | -58.5% (active) | -51.7% (active) | -78.1% (active) | -86.3% (active) | -81.7% (active) | – | -94.2% (active) | -38.9% (active) | -54.5% (active) | -69.1% (active) | -79.7% (active) | -89.9% (active) | -74.1% (active) | -74.3% (active) | -92% (active) | -91.3% (active) | -77.4% (active) | -97.4% (active)
6 | Cc1ccc(C(=O)N(CCCN)[C@@H](c2nc3cc(Cl)ccc3c(=O)n2Cc2ccccc2)C(C)C)cc1 | -32% (active) | -36.6% (active) | -11.7% (active) | -17.5% (active) | 33.3% (inactive) | 8.41% (active) | -13.7% (active) | -12.8% (active) | -30.1% (active) | -41.7% (active) | 24.2% (inactive) | -89.9% (active) | -77.6% (active) | -61.2% (active) | -77.9% (active) | -74.4% (active) | -45.8% (active) | –
7 | O=[N+]([O-])c1ccc(S(=O)Cc2ccccc2)c([N+](=O)[O-])c1 (centres undefined) | 1.64% (active) and -8.84% (active) | 72.8% (inactive) and 27.5% (inactive) | 45.8% (inactive) and 94.9% (inactive) | 82.4% (inactive) and 93.3% (inactive) | 59.7% (inactive) and 1.6% (active) | 89.9% (inactive) and 106% (inactive) | 13.9% (inactive) and -74.6% (active) | 118% (inactive) and 95.2% (inactive) | 90.9% (inactive) and 90.6% (inactive) | 29.7% (inactive) and -21.4% (active) | 66.3% (inactive) and 67.5% (inactive) | 76.2% (inactive) and 78% (inactive) | -71.3% (active) and -38.1% (active) | 41.1% (inactive) and 5.89% (active) | -88.5% (active) and -82.3% (active) | 97.2% (inactive) and 97.5% (inactive) | – | –
8 | CC(C)(C)c1cc(NC(=O)Nc2ccc(-c3cn4c(n3)sc3cc(OCCN5CCOCC5)ccc34)cc2)no1 | 9.24% (active) and 1.25% (active) | -11% (active) and 22.8% (inactive) | 13.2% (inactive) and -9.65% (active) | 56% (inactive) and 60.8% (inactive) | 59.3% (inactive) and 3.54% (active) | – | -43.2% (active) and 38.5% (inactive) | -2.54% (active) | 51.5% (inactive) and 23.2% (inactive) | -33% (active) and -23.2% (active) | 4.32% (active) and 9.08% (active) | 65.1% (inactive) and 31.5% (inactive) | 49.9% (inactive) and 21.1% (inactive) | 9.99% (active) and 22.3% (inactive) | 8.69% (active) and 14.3% (inactive) | 39.1% (inactive) and 56.4% (inactive) | 13.7% (inactive) and 9.16% (active) | 45.4% (inactive) and 27.9% (inactive)
9 | Clc1ccc2c(NCCN3CCN(c4ccnc(N5CCCC5)n4)CC3)ccnc2c1 | -12.2% (active) | -10.6% (active) | 36.8% (inactive) | 68.8% (inactive) | 57.8% (inactive) | 47.8% (inactive) | 40.8% (inactive) | 76.4% (inactive) | 49% (inactive) | 2.2% (active) | – | 15.2% (inactive) | 12.9% (inactive) | 12.3% (inactive) | 4.45% (active) | 0.613% (active) | 54.3% (inactive) | –
10 | O=S(=O)(Nc1cc(Sc2cccc3cccnc23)c(O)c2ccccc12)c1ccc(F)cc1 | 4.77% (active) | -12.8% (active) | 5.74% (active) | 38.9% (inactive) | -99% (active) | 1.46% (active) | -87.6% (active) | 50% (inactive) | 3.32% (active) | -40.3% (active) | 30.7% (inactive) | 7.68% (active) | -69.3% (active) | -53.4% (active) | -88.5% (active) | 40% (inactive) | 16.5% (inactive) | –
11 | Clc1ccc(CNc2ccc3nc(CCC4CCCCC4)[nH]c3c2)cc1 | 26.2% (inactive) | -6.18% (active) | 65.3% (inactive) | 53% (inactive) | 32.3% (inactive) | 45.9% (inactive) | 69.6% (inactive) | 78.8% (inactive) | – | 24.3% (inactive) | 83.3% (inactive) | 66.4% (inactive) | 26.2% (inactive) | 37.9% (inactive) | 36.2% (inactive) | -57.6% (active) | – | –
12 | CCNC(=O)Oc1ccc(/C(=C(/C)Cc2ccc(OC)cc2)c2ccc(OCCN(CC)CC)cc2)cc1 | -55.3% (active) | -14.8% (active) | 74.8% (inactive) | – | 69.4% (inactive) | 74.7% (inactive) | 50.7% (inactive) | 45.9% (inactive) | 78.1% (inactive) | 27.4% (inactive) | 80.5% (inactive) | 40.5% (inactive) | 45.2% (inactive) | 18.3% (inactive) | 30.9% (inactive) | 59.7% (inactive) | – | 88.6% (inactive)
13 | CCN1C(=O)/C(=c2\sc3n(c2=O)C2C(NN=3)N(CC)C(=O)N2CC)c2ccccc21 (centres undefined) | 15.3% (inactive) | 50.8% (inactive) | 31.8% (inactive) | – | 49.5% (inactive) | 29% (inactive) | -19% (active) | 24.4% (inactive) | 5.59% (active) | 39.5% (inactive) | 17.8% (inactive) | -32.6% (active) | 29.7% (inactive) | 26% (inactive) | 9.36% (active) | 30% (inactive) | 13.7% (inactive) | 54.5% (inactive)
14 | COc1cc(Nc2nc3ccccc3cc2C(=O)Nc2ccc(F)c(F)c2)cc(OC)c1OC | 29.6% (inactive) | 21.8% (inactive) | 15.5% (inactive) | – | 23% (inactive) | 30.8% (inactive) | 10.6% (inactive) | 61.2% (inactive) | 6.91% (active) | 9.25% (active) | 55.5% (inactive) | 19.7% (inactive) | 23% (inactive) | 12.8% (inactive) | 6.91% (active) | 45.3% (inactive) | 20% (inactive) | –
15 | COC(=O)c1nc(-c2ccccc2)oc1S(=O)(=O)N(C)CCO | 8.68% (active) | 42.4% (inactive) | 85.6% (inactive) | – | 77.4% (inactive) | 69.2% (inactive) | 34.7% (inactive) | 99.5% (inactive) | 97.2% (inactive) | 44.5% (inactive) | 72.5% (inactive) | 60.9% (inactive) | 40.4% (inactive) | 47.8% (inactive) | 46.7% (inactive) | 99.4% (inactive) | 89.4% (inactive) | 89.8% (inactive)
